Source: PubChem BioAssay (NCI)
About 83,000 compounds went through this panel and 20% of them were active in at least one assay; those are over-represented in the sample as a whole.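 The test compound was applied at a single concentration to cells in 96-well plates for 48 hours, and percent growth was recorded.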 Active and inactive are the calls of the source. How the source made its calls: active means growth percent below 10; inactive means the rest.

Each molecule was assayed on SNB-75 CNS (assay: NCI-60 one-dose screen, 48 h (100 = growth as untreated, 0 = no growth, -100 = all killed)). Details: 10 µM.

SMILES | growth
NC1=NC(c2ccccc2Cl)N=C(Nc2nn[nH]n2)N1 (configuration not stated) | 95.2% (inactive)
CC(=O)Nc1ccc(-c2cn(-c3cccc(C(=O)Nc4ccc(Cl)c(C(F)(F)F)c4)c3)nn2)cn1 | 88% (inactive)
CC(C)Sc1nc(NC2CC2)c(C#N)c(-c2ccccc2)n1 | 81.3% (inactive)
O=C1CCC(N2Cc3cc(CC(=O)Nc4ccc(N5CCCCC5)cc4)ccc3C2=O)C(=O)N1 (configuration not stated) | 55.7% (inactive)
N#Cc1c(Cl)nc(SCc2ccc(F)cc2)nc1-c1ccc(F)cc1 | 123% (inactive)
Cc1ccc(C(=O)N/C(=C2/OCCN2C)[P+](c2ccccc2)(c2ccccc2)c2ccccc2)cc1 | 99.9% (inactive)
Cc1ccc(C(=O)NNC(=O)CSc2nc3ccccc3c(=O)[nH]2)cc1 | 83.1% (inactive)
Cc1ccc2nc(-c3ccc(-c4nnc(SCC(=O)Nc5ccc(Br)cc5)o4)cc3)[nH]c2c1 | 83.8% (inactive)
CN1C/C(=C\c2ccc(O)cc2O)c2[o+]c3cc(O)ccc3cc2C1 | 60.5% (inactive)
COc1ccc2[nH]cc(/C=N/Nc3ccc(Br)cn3)c2c1 | 43.7% (inactive)
CCCS(=O)(=O)c1oc(-c2ccc(F)cc2)nc1S(=O)(=O)c1ccc(F)cc1 | 53.4% (inactive)
COC[C@@H](CC(C)C)N=C1NC(=O)/C(=C/c2ccc3ncoc3c2)N1 | -9.28% (active)
CC(C)C(=O)Nc1ccc(C(=O)NC(=S)Nc2ccc(C(=O)O)cc2)cc1 | 79.1% (inactive)
Cc1ccc(C(=O)NCCCNc2nc(Nc3ccc(N4CCN(C)CC4)cc3)nc3ccsc23)cc1 | 71.9% (inactive)
CC(=O)Nc1nc(-c2ccc(N3CCN(C)CC3)c(NS(=O)(=O)c3cccc4c(N(C)C)cccc34)c2)cs1 | 56.5% (inactive)
S=c1nc(-c2ccccc2)cc(-c2cc3ccccc3nc2Cl)[nH]1 | 23.4% (inactive)
O=C(/C=C/Nc1ccc(F)cc1F)c1ccc2c(c1)Nc1ccccc1S2 | 124% (inactive)
Cc1ccc(-c2nc(Nc3ccccc3C(=O)O)c3ccccc3n2)cc1 | 15.7% (inactive)
COc1ccc(C(=O)/C=C/c2cc(C(F)(F)F)cc(C(F)(F)F)c2)cc1S(N)(=O)=O | 12% (inactive)

SMILES | growth
COc1ccc(-c2cc(C(=O)N=Nc3c(O)[nH]c4ccccc34)c3ccccc3n2)cc1 | 53.7% (inactive)
CS(=O)(=O)Nc1ccc(-c2ccc3c(c2)ncn3-c2ccc(NC(=O)Nc3ccc(Cl)c(C(F)(F)F)c3)cc2)cc1 | -42% (active)
O=C(Nc1nc2ccc([N+](=O)[O-])cc2s1)Nc1ccccc1I | -1.46% (active)
Clc1ccc2c(N/N=C/c3c[nH]c4ccc(Br)cc34)ccnc2c1 | -91.1% (active)
N#Cc1ccc(-c2nn(-c3ccc(C(=O)O)cc3)cc2CNc2cc(Cl)cc(Cl)c2)cc1 | 78.5% (inactive)
COc1ccc2[nH]c(=O)c(CSc3ccc(Nc4nccc(-c5ccc(Cl)cc5)n4)cc3)cc2c1 | 110% (inactive)
O=C1c2ccccc2C(=O)c2c1c(C(=O)c1ccc(Cl)cc1)n1c2ccc2c3ccccc3ccc21 | 86.7% (inactive)
Cc1ccc(CSc2nc(-c3ccc(F)cc3)c(C#N)c(=O)[nH]2)cc1 | 115% (inactive)
CCCCCc1ccc(S(=O)(=O)N(C(C)=O)c2cc(-c3csc(N(C)C(C)=O)n3)ccc2N2CCN(C)CC2)cc1 | 73% (inactive)
O=C(c1ccc([N+](=O)[O-])c([N+](=O)[O-])c1O)n1[nH]c(=O)c2ccccc2c1=O | 93.5% (inactive)
COC[C@@H](CC(C)C)N=C1NC(=O)/C(=C/c2ccc3ncsc3c2)N1 | -4.85% (active)
O=C1Nc2cc(Cl)ccc2/C1=C/c1cccc(OCc2ccccc2)c1 | 16.8% (inactive)
CN1CCN(c2ccc(C(=O)/C=C/c3cc(C(F)(F)F)ccc3Cl)cc2)CC1 | 42.9% (inactive)
O=C(Cn1nc(-c2ccccc2)ccc1=O)NN1C(=O)c2ccccc2C1=O | 107% (inactive)
O=C(Nc1ccncc1)c1ccc(-n2c(=O)[nH]c3ccccc3c2=O)cc1 | 107% (inactive)
O=C1N/C(=N\c2nccs2)S/C1=C\c1cccs1 | 69.6% (inactive)
COc1cc2c3c(n(CCCn4ccnc4)c(=O)c2cc1OC)-c1nc2c(cc1C3=O)OCO2 | 82.8% (inactive)
CN(C)c1cccc2c(S(=O)(=O)Nc3cccc(-c4csc(NC(=O)CCCCCN5CCN(c6cc7c(cc6F)C(=O)N(C6CCC(=O)NC6=O)C7=O)CC5)n4)c3)cccc12 (configuration not stated) | 60.5% (inactive)
